Compound activity: PubChem, National Center for Advancing Translational Sciences (NCATS)
Compounds with a hit are over-represented: about 11% of the library has one in this group of screens.
HSD17B inh – qHTS Assay for Inhibitors of HSD17B4, hydroxysteroid (17-beta) dehydrogenase 4 | 3-hydroxyacyl-CoA dehydrogenase type-2 (Homo sapiens), Q99714 | 7.6% of 75,000 active | Potency, µM (top dose mostly 57.1 µM), inactives show at the top dose activity change, negative = inhibition, most hits filed as inhibitors | recombinant HSD17B10, NADH fluorescence kinetic | AID 893, 2007;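 further: the protocol describes HADH2 (HSD17B10) and not the HSD17B4 of the title; nearly all actives have a fitted effect of over 70% in size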
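His-tagged E. coli-expressed HADH2 at 20 nM in 100 mM Tris-HCl pH 9.0 with 0.01 % Tween-20, preincubated 15 min with compound at room temperature. Reaction with 1 mM NAD+ and 90 uM beta-hydroxybutyryl coenzyme A; NADH fluorescence (360/450 nm) read kinetically over 4 min, last minus first point.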
FLuc inh – qHTS Assay for Inhibitors of Firefly Luciferase | Potency, µM (doses to about 57.1 µM), without a hit: at the highest dose activity change, negative = inhibition, actives largely listed as inhibitors | purified firefly luciferase, luminescence, 8 min | Luciferin 4-monooxygenase (Photinus pyralis), P08659 | 2.2% of 72,000 active; further: nearly all actives have a fitted effect of over 40% in size
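Luminescence read-out after 8 min at room temperature; enzyme reaction used luciferin plus 10 uM ATP (linear range) in imidazole buffer pH 7.2 with KCl, MgCl2, Tween 20 and BSA. Each sample was run as a titration.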
ERK AVP inh – qHTS Assay for Inhibitors of the ERK Signaling Pathway using a Homogeneous Screening Assay. HEK293-V1b, vasopressin-stimulated pERK AlphaScreen. Potency, µM (top dose mostly 57.5 µM), inactives show top-dose activity, negative = inhibition, most hits filed as inhibitors. 0.99% of 72,000 active. AID 995, 2007; further: nearly all actives have a fitted effect of over 55% in size
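Overnight-seeded V1b-HEK293 cells in 1% FBS got compound, then vasopressin (25 nM final, 5 min, 37C), then lysis buffer. AlphaScreen detection of phospho-ERK; activity normalized to basal and full-stimulation controls.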
ALOX15 inhib – qHTS Assay for Inhibitors of 15-hLO (15-human lipoxygenase); purified 15hLO-1, xylenol orange hydroperoxide absorbance; Potency, µM (top dose mostly 57.1 µM), for the others: at the top dose activity change, negative = inhibition, actives largely listed as inhibitors; 1.4% of 74,000 active; AID 887, 2007; further: nearly all actives have a fitted effect of over 55% in size
Target sequence (P16050 whole entry, looked up): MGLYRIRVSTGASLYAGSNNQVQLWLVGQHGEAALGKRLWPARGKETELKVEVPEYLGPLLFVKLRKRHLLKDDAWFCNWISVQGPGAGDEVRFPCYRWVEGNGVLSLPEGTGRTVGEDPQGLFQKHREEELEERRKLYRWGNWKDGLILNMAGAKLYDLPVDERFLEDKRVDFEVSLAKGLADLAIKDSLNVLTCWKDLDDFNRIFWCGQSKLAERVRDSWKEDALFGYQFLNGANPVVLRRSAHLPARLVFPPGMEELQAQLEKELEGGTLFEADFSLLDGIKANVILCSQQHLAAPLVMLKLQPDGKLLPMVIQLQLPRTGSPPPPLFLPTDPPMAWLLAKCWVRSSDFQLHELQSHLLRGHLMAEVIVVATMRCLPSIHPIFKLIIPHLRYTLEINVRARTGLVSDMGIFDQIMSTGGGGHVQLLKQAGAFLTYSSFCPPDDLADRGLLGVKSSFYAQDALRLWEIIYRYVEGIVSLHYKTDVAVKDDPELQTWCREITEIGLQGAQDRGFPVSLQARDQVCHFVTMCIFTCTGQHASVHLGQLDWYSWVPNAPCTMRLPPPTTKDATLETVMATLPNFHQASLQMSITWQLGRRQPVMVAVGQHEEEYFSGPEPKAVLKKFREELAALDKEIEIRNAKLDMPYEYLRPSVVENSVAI
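Purified human 15hLO-1 (40 nM final) in 25 mM Hepes pH 7.5, 0.01% Triton X-100 was preincubated with compound 15 min at room temperature, then reacted 6 min with 50 uM arachidonic acid; hydroperoxide detected by Fe-XO, 573/405 nm absorbance ratio.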
PK Bst – Pyruvate Kinase | purified pyruvate kinase, luminescence ATP production; ribose 5-phosphate activator present at AC10 | Potency, µM | 1.2% of 51,000 active; in the data active means potency below about 11 µM; inconclusive means mostly about 12 µM to 25 µM;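 the screen sought inhibitors and activators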;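 further: scaled between full activation by ribose 5 phosphate and full inhibition by luteolin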
HADH2 inh – qHTS Assay for Inhibitors of HADH2 (Hydroxyacyl-Coenzyme A Dehydrogenase, Type II); recombinant HADH2, NADH fluorescence, beta-hydroxybutyryl-CoA; 3.4% of 73,000 active; Potency, µM (top dose mostly 57.1 µM), without a hit: top-dose activity change, negative = inhibition, actives largely listed as inhibitors; further: nearly all actives have a fitted effect of over 60% in size
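Read-out: 360 nm excitation, 450 nm emission, kinetic over 4 min. Conditions: His-tagged human HADH2 20 nM, pH 9.0 Tris with Tween-20, 1 mM NAD+, 90 uM beta-hydroxybutyryl-CoA.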
* hit, by the source's call; i = inactive; ? = inconclusive; · = not tested or not shown; [ ] = dose if it differs, or a comment. Unless noted, the call rests on the fitted dose curve; in most records, active means well fitted curve in the direction sought with a large enough effect; inconclusive means small, poorly fitted or top-dose-only effect, or another doubt; inactive means no such curve, though single readings can be large; an effect the other way counts as inactive or inconclusive. Unless noted, on the % scale 0 is the no-effect control and ±100 the full control effect; potency means the concentration at half of the fitted maximal effect.

SMILES	HSD17B inh	FLuc inh	ERK AVP inh	ALOX15 inhib	PK Bst	HADH2 inh
Cc1ccc(C(=O)Nc2cccc(C(=O)O)c2)cc1S(=O)(=O)N1CCCCC1	-5%	13µM*	-20%	2%[11.4 µM]	·	-5%[11.4 µM]
O=C(OCC#CCSc1nnc(-c2ccc(Br)cc2)o1)c1ccco1	-10%	-1%	11%	3.2µM*	>57	-7%
CCOc1ccc(-c2nnc(-c3cccs3)o2)cc1OCC	16µM*	0%	-6%	-2%	·	36%
C=CC(C)(C)c1[nH]c2ccccc2c1C1=C(O)C(=O)C(c2c[nH]c3c(CC=C(C)C)cccc23)=C(O)C1=O	7.9µM*	-1%	?	?	·	-12%
COC(=O)c1[nH]c2cccc(OC)c2c1NC(=O)CN1CCC(C(N)=O)(N2CCCCC2)CC1	32µM*	7%	-2%	7%	>57	-23%
c1csc(-c2nnc(-c3ccc(N4CCOCC4)cc3)o2)c1	32µM*	3.2µM*	7%	?	?	?
Cc1nnc2sc(-c3cccc4ccccc34)nn12	?	1%	-12%	-5%	·	?
COc1ccc(-c2nc3c(c4c2CC(C)OC4)CN(CCC(C)C)CC3)cc1 (configuration not stated)	-17%[11.4 µM]	·	31%[11.5 µM]	-12%[11.4 µM]	·	3%[11.4 µM]
CCNc1ncc2nc(-c3ccc(OC)cc3)c(=O)n(Cc3ccc(F)cc3)c2n1	-13%	1%[11.4 µM]	7%	3%	·	10%
Cc1cc(N2CCOCC2)nc2ccc(NC(=O)CCC(=O)N3CCCC(C)C3)cc12 (configuration not stated)	25µM*	25µM*	-5%	2%	·	25µM*
Oc1ccccc1C1Nc2cccc3cccc(c23)N1	?	-10%	9%	20µM*	3.6*	32µM*
O=C(c1ccco1)N1CCC2(CCCN(Cc3ccccc3)C2)CC1	5%	1%[11.4 µM]	9%	-6%	·	6%
CSc1ccccc1NC(=O)c1cc(-c2cccs2)on1	32µM*	-6%	30%	-5%	>57	?
CCCc1nc2oc3c(NCCN(C)C)ncnc3c2c2c1CCCC2	?	2%	-16%	-32%	>57	-12%
O=C(O)c1ccccc1C(=O)NCc1ccccc1	8%	-7%	-12%	-3%	·	1%
NC(=O)c1ccsc1NC(=O)CSc1ccccc1F	?	-6%	?	?	>11	1%
O=C(O)c1cc2ccc3ccccc3c2[nH]1	25µM*	-1%	-14%	1%	>57	-2%
OCc1ccc(-c2nn(Cc3ccccc3)c3ccccc23)o1	25µM*	-4%	42%	?	·	?
C(=N/Nc1nnc2c(n1)[nH]c1ccccc12)/c1cccnc1	-1%[11.4 µM]	-7%[11.4 µM]	-18%[11.5 µM]	0%[11.4 µM]	·	7%[11.4 µM]
CC(=O)N1CCC2(CC1)CCN(c1cccc(-c3ccccc3)c1)CC2	?	0%[11.4 µM]	?	-9%	·	2%
O=C(N=c1nc2ccccn2s1)c1ccccc1	0%	0.79µM*	-3%	2%	1.1*	-8%
CCc1nc(SCC(=O)N2CCCC2)c2ccccc2n1	-8%	-2%	-12%	6%	>57	1%
N#Cc1cccc(NC(=O)N2CCC3(CC2)CCN(C(=O)c2ccco2)CC3)c1	12%	2%[11.4 µM]	-20%	-5%	·	8%
[N-]=[N+]=NC[C@@H]1O[C@@H](n2cnc3c(N)ncnc32)[C@@H]2O[C@@H]21	-2%[11.4 µM]	2%[11.4 µM]	-18%[11.5 µM]	8%[11.4 µM]	·	7%[11.4 µM]
CCN(CC)CCCN(Cc1cc2cc(OC)ccc2[nH]c1=O)C(=O)Nc1ccccc1	25µM*	4%	-15%	-7%	·	-6%
SMILES	HSD17B inh	FLuc inh	ERK AVP inh	ALOX15 inhib	PK Bst	HADH2 inh
O=c1c2ccccc2cnn1-c1nc2ccccc2s1	?	0.16µM*	-5%	4%	0.16*	3%
CCc1cccc2c(-c3ccccc3)c3c(nc12)OCC3	32µM*	·	2%	·	·	7%
CN(C)C(=O)c1ccc(-c2cc(-n3ccnc3)ncn2)cc1	-5%	1%[2.29 µM]	0%	25µM*	·	?
Cc1cc(-c2ccccc2N)n[nH]1	25µM*	-7%	-11%	10%	>11	-13%
COc1ccc(CN2CCOCC2)c(C)c1C	4%	0%	20%	3%	>57	17%
O=C(CSc1nnc(SCc2ccc(Cl)cc2)s1)N1CCOCC1	5%	13µM*	-9%	-13%	·	-3%
CCCCN1CCc2c([nH]c3ccc(C)cc23)C1=O	32µM*	-17%	-15%	-9%	>57	-11%
C[C@@H]1NC(=O)C/C=C\[C@@H](C)[C@@H]2C=C[C@H](O)[C@@H](COC(=O)[C@H](C)NC(=O)C/C=C\[C@@H](C)[C@@H]3C=C[C@H](O)[C@@H](COC1=O)O3)O2	2%[11.4 µM]	1%[11.4 µM]	6%[11.5 µM]	3%[11.4 µM]	·	-4%[11.4 µM]
C/C(CCN1CCCc2nc(C)c(C)cc21)=N\O[C@@H](C)CN1CCCCc2nc(C)c(C)cc21	4%[11.4 µM]	0%[11.4 µM]	18%[11.5 µM]	10%[11.4 µM]	·	1%[11.4 µM]
COCCNc1nc(-c2ccccc2CN(C)C)nc2ccccc12	-2%	0%[2.29 µM]	-10%	3%	·	3%
Cc1oc(/N=C/c2ccccc2O)c(C#N)c1C	-8%	-1%	12%	-6%	·	-16%
CN1CCN(c2ncnc3ccc(-c4ccoc4)cc23)CC1	-8%	-1%[2.29 µM]	-26%	1%	·	1%
NC(=O)c1cccc2c3c([nH]c12)CCCC3	11%	-29%	?	3.2µM*	·	?
Cc1cc(-c2cccnc2)c(C#N)c(SCC#N)n1	-8%	0%	?	-2%	>57	-22%
